TRHR ag: agonists of human TRH receptor. 360,000 compounds, 0.18% hits. P34981. AID 493084. TRHR cells, calcium flux fluo-8, FDSS agonist mode. activation, % at 2 µM; note: 0% is about no effect
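Read-out: compound-evoked intracellular calcium rise in TRHR cells, fluo-8 dye, kinetic FDSS fluorescence at 1 s/cycle following a 10-cycle baseline. Cells cultured overnight before dye loading (30 min–1.5 h, RT).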
TRHR PAM: allosterically enhances the human TRH receptor; 360,000 compounds, 0.66% hits; enhancement, % at 2 µM; P34981; TRHR cells, fluo-8 calcium fluorescence, EC20 TRH enhancement; in the data active = enhancement above about 30%; note: 0% is about no effect
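Enhancer read-out: after compound pinning and an initial kinetic agonist-mode read, an EC20 of TRH (10 nM final) was injected and fluo-8 calcium signal (Ex 480/Em 530) followed at 1 s/cycle for 100 cycles in TRHR-expressing cells.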
D1 antag: blocks dopamine activation of the human D1 receptor | activity change, negative = inhibition, % at 10 µM | P21728 | 360,000 compounds, 3.2% hits | AID 504652 | HEK293 TREx D1 cells, calcium flux, dopamine EC80; active compounds read low; in the data active = activity change below about -30%; note: % is set by controls: 0 for no effect and ±100 for the full control effect
Target sequence (P21728 whole entry, looked up): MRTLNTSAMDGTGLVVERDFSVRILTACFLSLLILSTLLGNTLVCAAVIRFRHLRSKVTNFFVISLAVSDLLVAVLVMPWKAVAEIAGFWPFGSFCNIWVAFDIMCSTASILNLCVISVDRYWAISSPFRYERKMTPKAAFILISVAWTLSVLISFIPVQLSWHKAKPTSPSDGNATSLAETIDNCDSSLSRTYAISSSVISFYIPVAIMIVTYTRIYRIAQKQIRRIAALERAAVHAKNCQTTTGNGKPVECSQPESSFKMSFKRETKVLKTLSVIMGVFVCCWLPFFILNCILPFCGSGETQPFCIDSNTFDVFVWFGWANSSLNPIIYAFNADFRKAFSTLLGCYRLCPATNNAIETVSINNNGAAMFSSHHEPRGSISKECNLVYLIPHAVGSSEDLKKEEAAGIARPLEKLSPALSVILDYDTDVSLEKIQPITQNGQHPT
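Tetracycline-induced HEK293 Trex D1 cells, force-coupled to calcium, dye-loaded; compounds added and read 180 s, then EC80 dopamine added and calcium flux tracked kinetically another 180 s.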
D1 PAM: enhances dopamine response at the human D1 receptor; P21728; HEK293 TREx D1 cells, calcium flux, dopamine EC20 potentiation; potentiation, % at 10 µM; 360,000 compounds, 0.036% hits; AID 504651; in the data active = potentiation above about 30%; note: 0% is about no effect
D1 ag: agonists of human D1 dopamine receptor; 360,000 compounds, 1% hits; activation, % at 2 µM; HEK293 T-REx D1 cells, calcium flux, agonist mode; P21728; note: 0% is about no effect
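Tetracycline-induced HEK293 TREx D1 cells, force-coupled to calcium signalling, were dye-loaded with a no-wash calcium kit. Compound was pin-added after a 10 s baseline. Fluorescence was read kinetically at 1 cycle/s for 180 s, with calcium rises flagged as agonism.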
The depositor's hits bear a star; . = no result given; ! = a repeat was not active. Only some compounds are listed: those with a hit (about 4.7% of all), similar ones and a draw of the others. Cut-off read from the data, not from the text of the source, unless noted: active = activation above about 30%; inactive = the rest.

SMILES | TRHR ag | TRHR PAM | D1 antag | D1 PAM | D1 ag
CN1/C(=C\C(=O)Nc2ccc(Br)cc2)C(C)(C)c2ccccc21 | 0.2 | 13.0 | -7.7 | -7.0 | 1.9
CC1CCCCN1C(=S)NC(=O)c1cc(Br)ccc1Cl (stereo unspecified) | 0.0 | 0.2 | 3.2 | . | 1.3
CCOc1cccc(C2c3c(oc4ccc(F)cc4c3=O)C(=O)N2CCc2ccc(OC)cc2)c1 (stereo unspecified) | -0.8 | 8.0 | -30.3* | -6.5 | -0.1
CCc1ccc(-c2ccc3nnc(SC)n3n2)cc1 | 0.2 | 3.8 | 3.6 | -5.3 | 4.0
Cc1ccc(Cn2c(=O)n(Cc3ccc(Cl)cc3)c(=O)c3cccnc32)cc1 | -0.1 | 2.5 | 0.0 | -1.9 | 0.9
Cc1ccccc1NC(=O)c1ccc(CN2CCC(Cc3ccccc3)CC2)cc1 | 0.8 | -7.0 | -57.4* | -19.4 | 18.0
CCOCc1c(C(=O)N2CCN(CC(=O)Nc3ccc(F)cc3)CC2)oc2ccccc12 | -1.0 | -19.5 | -33.6* | -7.4 | -1.0
O=C(COc1ccccc1-c1ccccc1)N/N=C/c1cccc2ccccc12 | 0.9 | 5.5 | -0.9 | 3.0 | 3.4
COc1ccc(S(=O)(=O)N(C)CC(=O)NC2CCCCC2)cc1Cl | -0.7 | -0.9 | -2.4 | 1.6 | 0.6
COc1ccc(CCNC(=O)C(=O)Nc2ccc(C)c(C)c2)cc1 | -0.5 | 31.9* | -15.6 | -0.8 | -0.6
CCOC(=O)c1ccc(NC(=S)N(CCCN2CCN(CC)CC2)Cc2cccs2)cc1 | -0.1 | 5.8 | -29.7 | -7.3 | 49.0*
COc1cc(C(c2nnnn2C2CCCC2)N2CCc3ccccc3C2)ccc1O (stereo unspecified) | -0.2 | 3.1 | 2.5 | -0.9 | -0.3
Cc1nc2ccccn2c1C(=O)/C=C/c1cccc([N+](=O)[O-])c1 | -0.1 | -3.4 | 4.3 | 0.6 | 3.8
CC(C)(C)N1C(=O)c2ccc(C(=O)Nc3ccc(-c4nc5ccccc5[nH]4)cc3)cc2C1=O | -0.1 | 1.0 | -13.7 | 0.2 | 3.6
COc1ccc(NC2=NCC(Cc3ccc(Br)cc3)S2)cc1 (stereo unspecified) | 0.1 | 5.2 | 3.2 | -5.2 | 31.8*
O=c1c2sc3ccccc3c2n(Cc2ccccc2)c(=O)n1CCc1ccccc1 | 0.6 | -2.6 | -52.2* | -1.4 | -0.3
O=C(CN1C(=O)S/C(=C\C=C\c2ccccc2)C1=O)N1CCOCC1 | 0.5 | 4.2 | -39.9* | 8.1 | 0.4
O=C(N/C(=C\c1ccccc1)C(=O)N1CCOCC1)c1ccco1 | -1.0 | 30.4* | -11.0 | -1.6 | 3.3
O=C(NCCN1CCN(c2cccc(Cl)c2)CC1)Nc1ccccc1C(F)(F)F | -1.1 | -2.9 | -43.3* | -4.2 | 18.7
O=C(NCCc1csc(-c2ccccc2)n1)c1ccco1 | -0.4 | 2.0 | -30.4* | -7.9 | 0.1
Cc1ccc(N2C(=O)CSC2c2cccnc2)c(Cl)c1 (stereo unspecified) | -1.3 | -2.5 | -37.3* | -0.7 | 2.0
O=C(O)C1CCCCC1C(=O)NCc1ccc2c(c1)OCO2 (stereo unspecified) | 0.8 | 12.1 | 2.3 | -4.8 | -0.1
COc1ccc(-c2nc(SCC(=O)NC3CCCC3)c(-c3ccc(C)cc3)[nH]2)cc1OC | -0.5 | -3.8 | 3.7 | -2.3 | 2.6
COc1ccc(C2(c3ccc(OC)cc3)NC(=O)N(CC(=O)Nc3ccccc3C(F)(F)F)C2=O)cc1 | 1.2 | -12.5 | 7.2 | -9.2 | 1.8
NC(=O)Cn1c(=O)n(CCCCCC(=O)NCc2ccccc2)c(=O)c2sccc21 | 1.2 | -2.7 | -38.7* | -2.2 | 1.2
SMILES | TRHR ag | TRHR PAM | D1 antag | D1 PAM | D1 ag
CN(C)S(=O)(=O)c1cccc(CSCc2cccc(S(=O)(=O)N(C)C)c2)c1 | 1.6 | 0.9 | -36.1* | -8.2 | 23.0
COc1ccccc1CCN=C(N)NS(=O)(=O)c1ccc(F)cc1 | -1.5 | -5.2 | -5.5 | -0.9 | 1.1
Cc1ccc(NC(=O)c2c(C)nc3sc(C(=O)Nc4ccc(F)cc4)c(N)c3c2-c2ccccc2Cl)c(C)c1 | 1.1 | -1.5 | -39.0* | 1.2 | 5.2
CCc1cccc(C)c1NC(=O)COC(=O)C1CC(=O)N(CCc2ccc(OC)c(OC)c2)C1 (stereo unspecified) | 0.2 | -0.9 | 3.8 | -7.9 | 0.8
Cc1cc(/C=C2\NC(=S)N(C)C2=O)ccc1N1CCCC1 | 141.9* | 32.4* | -45.2* | 6.8 | 330.8*
COc1ccc(C)cc1NS(=O)(=O)c1c(C(=O)N2CCCCCC2)c(C)n(C)c1C | 0.2 | -1.3 | 2.1 | -5.0 | 2.9
Cn1c(N)c(-c2ccccc2)c2ccc([N+](=O)[O-])cc2c1=O | -1.8 | 2.3 | -16.5 | 1.3 | 242.4*
CCOc1ccc(C(=O)OCC(=O)NC2CCCC2)cc1OCC | -0.4 | 5.0 | -16.2 | 0.3 | 2.2
COc1ccc(CCN(C)C(=O)Cc2ccc(-c3ccccc3)cc2)cc1OC | 0.5 | -3.2 | -31.5* | -1.9 | 10.2
O=C(N/N=C/c1ccc(OC(F)F)cc1)c1cc[n+]([O-])cc1 | 1.0 | 33.7* | -18.0 | -0.5 | 3.0
Cc1cccc(Cn2c(SCc3ccc(C(=O)NCc4ccccc4)cc3)nc3cccnc32)c1 | 0.7 | 6.5 | -22.3 | -3.8 | 8.7
COc1cc(NC(=O)c2ccc(-n3cnc4cccnc43)cc2)cc(OC)c1 | 0.3 | -0.8 | -3.2 | 1.2 | 0.4
CCc1c(C)sc2c1CCN(C(=O)Nc1cc(OC)c(OC)c(OC)c1)C2c1ccccc1 (stereo unspecified) | -0.1 | 0.4 | -40.3* | 6.8 | 1.5
c1ccc(-c2nc(N3CCCCC3)nc3ccccc23)cc1 | -0.5 | -2.0 | 9.9 | 17.5 | 6.7
CCOc1ccc(C(=O)C(CCC(CN(C)C)C(=O)c2ccc(OCC)cc2)CN(C)C)cc1 (stereo unspecified) | -0.1 | -1.4 | 12.6 | -10.2 | 35.5*
COc1cccc(NC(=O)C(=O)NCCc2sc(-c3cccc(C)c3)nc2C)c1 | 0.9 | 2.5 | -7.3 | -3.6 | 13.1
CCC(=O)N1CCCc2cc(S(=O)(=O)Nc3ccc(C)c(C)c3)ccc21 | -0.2 | -3.7 | -14.3 | 1.7 | 4.2
COc1ccc(C(C)=O)cc1COC(=O)CNC(=O)c1ccc(Cl)cc1 | -1.5 | -7.9 | -1.5 | -5.5 | 4.1
CCCCC1CCC(C(=O)N2CC(=O)Nc3ccc(C)cc3C2c2ccc(F)cc2)CC1 (stereo unspecified) | -0.3 | -6.4 | -53.0* | 0.2 | 5.2
O=C(NCCc1nnc2ccc(N3CCCCCC3)nn12)c1ccccc1 | 5.4 | -0.6 | -30.9* | -11.9 | 41.2*
Cc1nn(CC(=O)NCCc2ccc(Cl)cc2)c(=O)c2cc3cc(F)ccc3n12 | -0.2 | -1.7 | 10.0 | -5.0 | -1.1
Cc1cc(C)c2c(N)c(-c3nnc(SCc4ccc(Cl)cc4)n3C)sc2n1 | 0.4 | -4.8 | -38.9* | 2.5 | 0.0

Screening results (PubChem BioAssay)
